Experimental data published in PubChem BioAssay AID624202 (National Center for Advancing Translational Sciences (NCATS), 2012).
Among all 380,000 compounds or so, about 4,000 (1.1%) were called active. Another 3% or so got no clear call; they are omitted. Calls follow the shape of the dose curve; as a rule, active = well fitted activation curve with a large enough effect; inconclusive = small, poorly fitted or top-dose-only effect; inactive = no such curve, though single readings can be large or run the other way. The list comes from a sample in which actives are over-represented; it also holds similar structures and randomly drawn compounds.

test: qHTS Assay to Identify Small Molecule Activators of BRCA1 Expression; conditions: MCF7-BRCA1-FFLuc reporter, luminescence, 48 h; also: nearly all actives have a fitted effect of over 80% in size
From the text: Functionally, BRCA1 has been implicated in a wide array of cellular activities, including DNA damage repair, cell-cycle checkpoint control, growth inhibition, apoptosis, transcriptional regulation, chromatin remodeling, protein ubiquitylation, and mammary stem cell self-renewal and differentiation. Reduction in BRCA1 levels is associated with an increase in tumor growth and resistance to anti-estrogenic agents, such as tamoxifen, while an increase in BRCA1 expression leads to cell growth arrest and apoptosis. […] The frequent loss of BRCA1 expression in invasive breast cancers in the absence of somatic mutation has been attributed to numerous mechanisms, including hypermethylation of the BRCA1 promoter, exaggerated ubiquitylation of BRCA1 protein, and improper intracellular localization. […]
5microl of MCF7-BRCA1-FFLuc cell suspension (400 cells/microl in phenol-red free MEM) are dispensed into Greiner white solid bottom 1536-well assay plates, yielding a final well density of 2000 cells/well. […] The NCGC in-house luciferase substrate reagent, Buglite, is then added (2.5microl) and plates incubated for 15 minutes, before being transferred to a ViewLux high-throughput CCD imager (PerkinElmer) wherein single end-point measurements of luminescence are acquired using a clear filter. […]
Potency is read from the fitted curve at half-maximal effect.

SMILES | Potency
O=C(OCC(=O)c1cccs1)C1=COCCO1 | 15.8 µM (active)
